In the supplement of paper PMC6805474:

System: Schistosoma mansoni schistosomula (LE)
Assay: XTT viability relative to DMSO control; higher = more viable (less active)
Details: 72 h; 10 µM
Procedure: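 XTT/PMS was then added for a further 24 h (72 h total) and A450 was read. % viability = (sample - heat-killed control)/(DMSO control - heat-killed control) x 100, from duplicate wells in two independent experiments.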

Compound | XTT viability [%]
Cc1cc(Cl)ccc1NC(=O)CCc1ccc(S(=O)(=O)NCC(C)C)cc1 | 107
C[C@H](C(N)=O)N1CCCC[C@@H]1c1ccc(OCc2cccc(F)c2)cc1 | 88.1
O=C(Nc1ccc2c(c1)B(O)OC2)c1ccccc1C(F)(F)F | 71.1
COc1cc(NC(C)CCCN)c2ncccc2c1 (stereo not given) | 77.4
CC[C@@H]([C@H](C)O)n1ncn(-c2ccc(N3CCN(c4ccc(OC[C@@H]5CO[C@@](Cn6cncn6)(c6ccc(F)cc6F)C5)cc4)CC3)cc2)c1=O | 88.8
CO[C@@H](C(=O)N1Cc2[nH]nc(NC(=O)c3ccc(N4CCN(C)CC4)cc3)c2C1)c1ccccc1 | 97.4
Cc1cc2nc(NC(=O)C(C)(C)C)nc(Cl)c2n1Cc1ccc(Cl)cc1 | 109
CNC(=O)c1cc(S(=O)(=O)N2CCN(c3ccccn3)CC2)cs1 | 73.4
CC1=Nc2ccc(Cl)cc2C(c2ccccc2)N1CCNC(=O)CN(C)C (stereo not given) | 113
CS(=O)(=O)c1ccc(C(=O)N(CC2CCCO2)c2nc3ccccc3s2)cc1[N+](=O)[O-] (stereo not given) | -7.96
Cc1ccccc1C(=O)N1N=C(Nc2ccccc2)SC1(C)C | 88.7
CC[C@H](CO)NCCN[C@H](CC)CO | 78.3
CCc1cc(=O)n(C)c(SC(C)C(=O)Nc2ccc(F)cc2)n1 (stereo not given) | 115
O=C(c1ccc(NCCO)cc1)C1C[C@H]1c1ccc(Cl)cc1 (stereo not given in full) | 93.3
Clc1ccc(CCNc2cc(-c3ccccc3)nc3ncnn23)cc1 | 83.9
COc1cccn2c(C(=O)N3CCCCC3)c(C(F)(F)F)nc12 | 95.7
Cc1cccnc1NC(=O)c1cccc(OCc2c(C)noc2C)c1 | 114
CN1CCN(c2nccc3nc(-c4ccc(F)c(F)c4)[nH]c23)CC1 | 110
CCC(NC(=O)c1ccccc1NC(=O)c1ccc(C)cc1)C(=O)OC (stereo not given) | 82.9
Cc1ccc(Oc2ccc(NC(=O)CNc3ccccc3N3CCCC3=O)cc2)cc1 | 77

Compound | XTT viability [%]
O=C(NCc1nnc2n1CCCCC2)c1ccc(-c2ccc(F)cc2)o1 | 97.1
COc1ccc(Oc2ccc([C@@H](C)N(C)c3ncc4c(N)nc(N)nc4n3)cc2)cc1 | 4.74
N=C(N)Nc1ccc(-c2ccc(-c3ccc(NC(=N)N)cc3Cl)o2)c(Cl)c1 | 61.7
O=C(OCc1ccccc1)N1CCC(c2cc(-c3ccncc3)c(-c3ccc(F)cc3)[nH]2)CC1 | 124
O=S(=O)(c1ccc(Cl)cc1)N1CCN(C(=S)NCc2ccco2)CC1 | 75.2
O=C(NC1CC1)c1ccc(CSCc2ccccc2Cl)o1 | 114
COC(=O)c1ccc(F)cc1NS(=O)(=O)c1cccc(-c2cnn(Cc3ccccc3)c2)c1 | 89.1
O=C(Nc1cccc(-c2ccc(NCCCN3CCCC3)nc2)c1)c1ccccc1 | 67.8
Cc1cc(O)nc(-n2nc(C)cc2C)n1 | 93.1
COc1cc(OC)cc(C(=O)NCC2Cc3cc(Cl)cc(-c4ccncc4)c3O2)c1 (stereo not given) | 153
CCOC(=O)c1c(NC(=O)c2c(F)c(F)c(F)c(F)c2F)sc(C(N)=O)c1C | -3.42
Nc1ncnc2c1ncn2[C@@H]1O[C@H](COS(=O)(=O)NC(=O)c2ccccc2O)[C@@H](O)[C@H]1O | 113
COc1nc2ccc(Br)cc2cc1[C@@H](c1ccccc1)[C@@](O)(CCN(C)C)c1cccc2ccccc12 | 7.23
CC1CCCCN1C(=O)NCCc1coc(-c2ccc(F)cc2)n1 (stereo not given) | 131
COc1ccc(-c2cncc3ccc(C(=O)NCCCn4ccnc4)nc23)cc1 | 121
Oc1c(I)cc(I)c2cccnc12 | 6.58
CN(C(=O)c1cc2c(-c3cncnc3)cccc2[nH]1)c1ccccc1 | 102
CNc1nnc(Sc2cnn(-c3ccccc3)c(=O)c2Cl)s1 | -5.83
CC(C)c1ncc(-c2ccncc2)c([C@H]2CC[C@H](CNC(=O)c3cccnc3)CC2)n1 | 94
COc1ccc(Nc2ccccc2NC(=O)c2ccc(O)nc2)cc1 | 176
